Measurements from PubChem BioAssay (Tox21).
Results filed as inconclusive are left out. Active and inactive are the calls of the source. Unless noted, the call rests on the fitted dose curve.

Columns and labels:
[1] = target: KiSS-1 receptor (Homo sapiens) (UniProt Q969F8); experiment: Human kisspeptin (KISS1R) small molecule agonists, calcium flux assay in KISS1R-HEK293 cells (AID 1920064; active means well fitted activation curve with a large enough effect in the repeat runs)
Method in brief: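 Measures KISS1R agonism through calcium-sensitive dye fluorescence in stably transfected HEK293 cells, read for 3 min after pin-tool compound delivery; 15-point titrations in triplicate.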

[2] = G protein-coupled receptor (GPCR) small molecule agonists, calcium flux assay: HEK293 wild type cell line counter screen (AID 1920065)
Method in brief: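 Readout: fluorescence at 480 nm excitation/540 nm emission, sampled at 1 s intervals for 3 min. Cells had been cultured 18 h, then dye-loaded 1 h at 37 C before compound or ATP addition.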

[3] = p53 small molecule agonists, cell-based qHTS assay with human liver microsomes (AID 1963577);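 further: p53 response element beta-lactamase reporter cells with liver microsomes plus NADPH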
Method in brief: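 HLM-supplemented p53RE-bla reporter assay: 16 h compound exposure at 37 C, microsomes and NADPH each 0.5 mg/mL final, read by fluorescence intensity.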

[4] = p53 small molecule agonists, cell-based qHTS assay with rat liver microsomes (AID 1963578)
Method in brief: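 Quantitative HTS of the Tox21 10K library: p53RE-bla cells, rat liver microsomes plus NADPH at 0.5 mg/mL final each, 16 h at 37 C, beta-lactamase fluorescence detection.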

[5] = p53 small molecule agonists, cell-based qHTS assay with human liver microsomes: qHTS cell viability counter screen (AID 1963579); further: nearly all actives have a fitted effect of over 45% in size
Method in brief: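 Viability of p53RE-bla cells is measured as CellTiter-Glo luminescence following a 16 h, 37 C incubation with compound, liver microsomes from human donors and NADPH.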

[6] = p53 small molecule agonists, cell-based qHTS assay with rat liver microsomes: qHTS cell viability counter screen (AID 1963580); further: nearly all actives have a fitted effect of over 45% in size
Method in brief: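 p53RE-bla HCT-116 cells (4,000/well) rested 5 h at 37 C, then given Tox21 compounds in DMSO with rat liver microsomes (0.5 mg/mL final) plus NADPH (0.5 mg/mL final) for 16 h at 37 C. Viability read by CellTiter-Glo luminescence after 30 min at room temperature.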

[7] = p53 small molecule agonists, cell-based qHTS assay: qHTS cell viability counter screen (AID 1963581); further: nearly all actives have a fitted effect of over 45% in size
Method in brief: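 In the same plates used for the p53 bla reporter, HCT-116 cells given compounds for 16 h at 37 C received CellTiter-Glo; luminescence was recorded 30 min later at room temperature.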

[8] = p53 small molecule agonists, cell-based qHTS assay (AID 1963582; active means well fitted activation curve with a large enough effect in the signal ratio in the repeat runs, not every such curve was filed as active; the % refers to the signal ratio)
Method in brief: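 Compounds are pin-transferred in DMSO onto p53RE-bla cells and incubated 16 h at 37 C. The B/G FRET beta-lactamase substrate is then applied for 2 h at RT and fluorescence recorded.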

[9] = target: 5-hydroxytryptamine receptor 2A (Homo sapiens) (UniProt P28223); experiment: 5-hydroxytryptamine receptor 2A (HTR2A) small molecule antagonists, cell-based qHTS assay (AID 1963586); further: nearly all actives have a fitted effect of over 45% in size
Chain of 5-hydroxytryptamine receptor 2A (Homo sapiens) (P28223 whole entry, looked up): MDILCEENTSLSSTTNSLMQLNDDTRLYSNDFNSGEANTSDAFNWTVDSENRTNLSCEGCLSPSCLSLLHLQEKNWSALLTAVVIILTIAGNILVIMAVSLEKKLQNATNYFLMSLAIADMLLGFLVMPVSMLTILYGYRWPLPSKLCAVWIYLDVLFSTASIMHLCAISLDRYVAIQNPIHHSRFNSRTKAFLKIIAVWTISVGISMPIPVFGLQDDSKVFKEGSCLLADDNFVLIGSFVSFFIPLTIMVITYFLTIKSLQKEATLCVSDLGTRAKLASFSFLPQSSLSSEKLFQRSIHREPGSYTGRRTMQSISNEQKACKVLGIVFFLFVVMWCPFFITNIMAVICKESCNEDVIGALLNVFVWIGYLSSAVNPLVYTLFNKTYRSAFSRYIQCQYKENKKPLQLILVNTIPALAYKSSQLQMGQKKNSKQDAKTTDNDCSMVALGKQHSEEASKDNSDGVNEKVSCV
Method in brief: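 Antagonist-mode intracellular calcium assay: DOI (4 nM) added after 5 min compound pre-incubation at room temperature to dye-loaded HTR2A-CHO cells. Fluorescence followed for 3 min, sampled every second.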

[10] = target: 5-hydroxytryptamine receptor 2A (Homo sapiens) (UniProt P28223); experiment: 5-hydroxytryptamine receptor 2A (HTR2A) small molecule agonists, cell-based qHTS assay (AID 1963587); further: nearly all actives have a fitted effect of over 30% in size
Method in brief: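 HTR2A-CHO cells, plated 18 h at 37 C/5% CO2, dye-loaded 1 h at 37 C; compounds in DMSO added by pin tool (agonist mode). Intracellular calcium flux read as kinetic fluorescence on FDSS over 2 min at 1 s intervals.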

[11] = target: Muscarinic acetylcholine receptor M1 (Homo sapiens) (UniProt P11229); experiment: Cholinergic receptor muscarinic 1 (CHRM1) small molecule antagonists, cell-based qHTS assay (AID 1963588); further: nearly all actives have a fitted effect of over 40% in size
Chain of Muscarinic acetylcholine receptor M1 (Homo sapiens) (P11229 whole entry, looked up): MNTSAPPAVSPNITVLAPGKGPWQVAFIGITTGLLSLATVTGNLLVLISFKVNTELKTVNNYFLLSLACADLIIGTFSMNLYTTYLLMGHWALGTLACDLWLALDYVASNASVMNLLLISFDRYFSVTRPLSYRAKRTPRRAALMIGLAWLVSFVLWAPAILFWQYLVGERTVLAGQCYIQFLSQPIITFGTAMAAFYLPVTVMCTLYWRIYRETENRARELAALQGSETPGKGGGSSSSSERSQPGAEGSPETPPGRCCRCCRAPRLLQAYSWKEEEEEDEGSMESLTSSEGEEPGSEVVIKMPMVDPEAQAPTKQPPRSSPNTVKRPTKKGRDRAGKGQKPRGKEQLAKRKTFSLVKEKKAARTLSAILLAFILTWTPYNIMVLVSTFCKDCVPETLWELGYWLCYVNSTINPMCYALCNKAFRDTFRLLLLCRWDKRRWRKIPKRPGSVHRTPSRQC
Method in brief: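 CHRM1-CHO calcium-flux assay, antagonist mode. Cells were seeded 18 h, dye-loaded 1 h at 37 C and given compound for 5 min at RT, then acetylcholine was added at 50nM. FDSS fluorescence was read 3 min; 15 concentrations, three runs.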

[12] = target: Muscarinic acetylcholine receptor M1 (Homo sapiens) (UniProt P11229); experiment: Cholinergic receptor muscarinic 1 (CHRM1) small molecule agonists, cell-based qHTS assay (AID 1963589); further: nearly all actives have a fitted effect of over 35% in size
Method in brief: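 Each compound was tested at 15 concentrations across three independent runs on dye-loaded CHO cells stably expressing human CHRM1, reading intracellular calcium fluorescence kinetically at 1 sec intervals.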

[13] = cAMP Responsive Elements (CRE) small molecule agonists, cell-based qHTS assay (AID 1963590)
Method in brief: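 Cell line: CRE-bla HEK 293T; medium DMEM/10% dialyzed FBS/0.1 mM NEAA/1 mM pyruvate/25 mM HEPES; 3 h compound exposure; beta-lactamase FRET readout after 2 h substrate loading at RT.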

[14] = cAMP Responsive Elements (CRE) small molecule antagonists, cell-based qHTS assay (AID 1963591; active means well fitted inhibition curve with a large enough effect in the signal ratio in the repeat runs, not every such curve was filed as active; the % refers to the signal ratio)
Method in brief: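 Inhibition of NKH477-driven (0.25 uM final) CRE-beta-lactamase signal in HEK293T cells, 3 h compound exposure at 37 °C, detected by FRET substrate fluorescence.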

[15] = target: Beta-2 adrenergic receptor (Homo sapiens) (UniProt P07550); experiment: Adrenergic beta2 receptor (ADRB2) small molecule agonists, cell-based qHTS assay (AID 1963593);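 further: CHO cells stably overexpressing human ADRB2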
Chain of Beta-2 adrenergic receptor (Homo sapiens) (P07550 whole entry, looked up): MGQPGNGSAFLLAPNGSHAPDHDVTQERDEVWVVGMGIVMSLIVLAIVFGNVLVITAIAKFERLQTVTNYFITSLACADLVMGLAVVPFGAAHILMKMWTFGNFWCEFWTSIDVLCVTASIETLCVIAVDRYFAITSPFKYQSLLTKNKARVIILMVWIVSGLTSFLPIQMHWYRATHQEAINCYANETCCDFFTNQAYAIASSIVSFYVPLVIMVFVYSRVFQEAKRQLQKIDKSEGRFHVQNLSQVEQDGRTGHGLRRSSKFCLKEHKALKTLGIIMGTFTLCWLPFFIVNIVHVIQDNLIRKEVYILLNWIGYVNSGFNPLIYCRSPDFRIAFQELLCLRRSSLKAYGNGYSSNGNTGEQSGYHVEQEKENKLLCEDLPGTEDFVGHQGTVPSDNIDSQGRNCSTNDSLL
Method in brief: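 CHO cells stably over-expressing ADRB2 were plated overnight at 37C, then dosed with compounds plus a stimulation mix containing 100uM IBMX and 25uM Ro-20-1724 for 0.5hr at room temperature. cAMP was measured by HTRF competition, 1hr.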

[16] = target: D(2) dopamine receptor (Homo sapiens) (UniProt P14416); experiment: Dopamine D2 receptor (DRD2) small molecule agonists, cell-based qHTS assay (AID 1963594); further: nearly all actives have a fitted effect of over 35% in size
Chain of D(2) dopamine receptor (Homo sapiens) (P14416 whole entry, looked up): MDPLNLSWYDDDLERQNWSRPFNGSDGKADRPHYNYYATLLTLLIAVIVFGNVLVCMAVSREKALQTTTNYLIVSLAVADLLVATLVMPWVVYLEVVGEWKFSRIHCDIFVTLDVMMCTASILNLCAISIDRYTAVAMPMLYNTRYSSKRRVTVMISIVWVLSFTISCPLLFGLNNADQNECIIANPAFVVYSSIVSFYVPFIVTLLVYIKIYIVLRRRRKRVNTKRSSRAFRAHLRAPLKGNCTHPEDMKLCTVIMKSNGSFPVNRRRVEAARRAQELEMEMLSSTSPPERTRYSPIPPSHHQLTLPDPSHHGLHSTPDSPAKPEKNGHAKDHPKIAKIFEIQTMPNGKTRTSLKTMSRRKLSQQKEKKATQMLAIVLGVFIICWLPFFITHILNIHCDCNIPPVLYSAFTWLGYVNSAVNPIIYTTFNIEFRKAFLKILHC
Method in brief: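 HEK293 cells stably expressing DRD2 were cultured 24 h at 37 C, then given Ro20-1724 (0.1 mM final) and compounds for 10 min at room temperature. NKH477 (200nM) was then added for 30 min. cAMP was read by HTRF.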

[17] = target: D(2) dopamine receptor (Homo sapiens) (UniProt P14416); experiment: Dopamine D2 receptor (DRD2) small molecule antagonists, cell-based qHTS assay (AID 1963595; active means well fitted inhibition curve with a large enough effect in the signal ratio in the repeat runs, with a control signal flat; the % refers to the signal ratio)
Method in brief: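 Human DRD2 antagonist qHTS measuring cAMP by HTRF. The cells are exposed to compound for 10 min, then to NKH477 (200 nM) and quinpirole (12 nM) for 30 min at RT, with Ro20-1724 (0.1 mM) present throughout.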

[18] = target: Gonadotropin-releasing hormone receptor (Homo sapiens) (UniProt P30968); experiment: Human gonadotropin-releasing hormone receptor (GnRHR) small molecule agonists, calcium flux assay in GnRHR-HEK293 cells (AID 1920063); further: nearly all actives have a fitted effect of over 35% in size
Chain of Gonadotropin-releasing hormone receptor (Homo sapiens) (P30968 whole entry, looked up): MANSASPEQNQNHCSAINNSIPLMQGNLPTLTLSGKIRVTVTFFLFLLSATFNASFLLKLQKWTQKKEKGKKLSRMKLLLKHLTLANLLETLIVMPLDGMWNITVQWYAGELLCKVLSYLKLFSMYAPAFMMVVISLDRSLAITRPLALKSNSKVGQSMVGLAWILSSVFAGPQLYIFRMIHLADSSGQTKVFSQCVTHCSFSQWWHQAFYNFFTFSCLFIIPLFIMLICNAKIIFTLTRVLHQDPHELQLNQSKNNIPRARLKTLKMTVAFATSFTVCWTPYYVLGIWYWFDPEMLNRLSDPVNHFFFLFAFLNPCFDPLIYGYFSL
Method in brief: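 Fluorescence kinetics (480 nm excitation, 540 nm emission; 3 min, 1 s steps) report calcium mobilisation in human GnRHR-HEK293 cells in agonist mode. Dye incubation: 1 h, 37 C.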

[19] = target: Beta-2 adrenergic receptor (Homo sapiens) (UniProt P07550); experiment: Adrenergic beta2 receptor (ADRB2) small molecule antagonists, cell-based qHTS assay (AID 1963592); further: series mostly up to about 92 µM; nearly all actives have a fitted effect of over 50% in size
Method in brief: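 Cells (CHO, stable ADRB2 overexpression) incubated 18-20hr at 37C; compounds added from DMSO; agonist mix (1nM isoproterenol, 100uM IBMX, 25uM Ro-20-1724) added; 0.5hr RT; d2-cAMP and anti-cAMP-cryptate added; 1hr RT; 665/615 nm read.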

Measured: Potency

Chain of KiSS-1 receptor (Homo sapiens) (Q969F8 whole entry, looked up): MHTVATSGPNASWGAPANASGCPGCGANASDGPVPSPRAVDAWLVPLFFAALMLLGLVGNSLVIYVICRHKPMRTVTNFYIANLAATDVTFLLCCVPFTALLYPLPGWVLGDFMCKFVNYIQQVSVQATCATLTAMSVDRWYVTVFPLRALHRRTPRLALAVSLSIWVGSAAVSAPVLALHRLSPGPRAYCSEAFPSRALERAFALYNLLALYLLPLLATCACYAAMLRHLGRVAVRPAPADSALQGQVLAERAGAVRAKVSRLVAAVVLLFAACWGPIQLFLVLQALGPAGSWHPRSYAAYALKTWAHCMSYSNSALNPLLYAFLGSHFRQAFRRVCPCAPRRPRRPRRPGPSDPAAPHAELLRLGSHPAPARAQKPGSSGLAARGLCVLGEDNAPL

CC(Cl)CN(C)C (centres undefined)
not listed: [18] | [19]
inactive: all other assays above

CC(C)CCCCCCCOP(=O)(Oc1ccccc1)Oc1ccccc1
not listed: [3] | [4] | [8] | [11] | [13] | [15] | [17]
inactive: all other assays above

O=C(O)C(O)C(O)C(=O)O (centres undefined)
not listed: [3] | [4] | [8] | [18]
inactive: all other assays above
